Results taken from PubChem BioAssay.
Unmarked numbers belong to inactive results. How the calls were made is not given here.

Target: Pantothenate synthetase (Mycobacterium tuberculosis (strain ATCC 25618 / H37Rv)) (UniProt P9WIL5)
Experiment: Recombinant Mtb pantothenate synthetase (PanC) inhibitors, coupled enzyme, confirmatory (AID 375);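 further: 0% = full reaction with vehicle and 100% = no enzyme background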
Details: coupled enzyme assay; at 10 µM, stronger effect = higher value

Sequence of Pantothenate synthetase (Mycobacterium tuberculosis (strain ATCC 25618 / H37Rv)) (P9WIL5 whole entry, looked up): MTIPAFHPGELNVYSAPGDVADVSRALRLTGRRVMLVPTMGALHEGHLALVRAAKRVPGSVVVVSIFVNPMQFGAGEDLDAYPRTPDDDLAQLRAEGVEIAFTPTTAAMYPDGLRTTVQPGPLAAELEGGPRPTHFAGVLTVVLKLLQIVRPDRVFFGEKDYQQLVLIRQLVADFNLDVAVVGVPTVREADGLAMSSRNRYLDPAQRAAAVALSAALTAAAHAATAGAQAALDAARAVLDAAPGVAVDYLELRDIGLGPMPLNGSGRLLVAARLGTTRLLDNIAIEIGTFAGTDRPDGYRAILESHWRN

Compound | inhibition
Cc1nn(-c2ccccc2)c2c1C(O)n1c(nc3ccccc31)S2 (stereo not given) | 2%
COCCCN1C(=O)C(=O)/C(=C(/O)c2ccc(OCC(C)C)cc2C)C1c1cccnc1 (stereo not given) | 0%
O=C(NCCN1CCOCC1)c1ccc2c(c1)N(Cc1ccccc1F)C(=O)CS2 | 0%
COc1ccc(CNC(=O)c2ccc(CN3CCOCC3)cc2)cc1 | 8%
CC1CCc2nn(CC(=O)NCc3ccc(F)cc3)cc2C1 (stereo not given) | 7%
COC(=O)c1ccc(N2C(=O)CC(N3CCN(C(=O)c4ccco4)CC3)C2=O)cc1 (stereo not given) | 0%
Cc1ccc(CN2C(=O)CCC2C(=O)NCC2CCCO2)cc1 (stereo not given) | 3%
C/C=C/COC(=O)c1[nH]c2c(c1C)C(=O)CC(c1ccco1)C2 (stereo not given) | 6%
CCOc1ccc2nc(NC(=O)CSc3nnnn3C3CCCCC3)sc2c1 | 1%
COc1ccccc1OCC(=O)NCC1CCCCC1 | 0%
COc1ccc(Cc2nc3ccc(S(N)(=O)=O)cc3[nH]2)cc1OC | 0%
CCOC(=O)C1CCN(c2c(NCCN3CCN(c4ccccc4)CC3)c(=O)c2=O)CC1 | 0%
COC(=O)CSc1nnc(CSc2nc(C)cc(C)n2)n1Cc1ccco1 | 0%
NS(=O)(=O)c1cc2c(cc1Cl)NCNS2(=O)=O | 0%
O=C(CN1CCOCC1)N1CCCc2c1c(=O)oc1ccc(OCc3ccccc3)cc21 | 4%
O=C(CN1CCC(O)(c2ccc3c(c2)OCO3)CC1)OC1CCCCC1 | 0%
CC(C)Cn1c2c(c(O)c(C(=O)Nc3ncccc3O)c1=O)CCCC2 | 0%
O=C(NC12CC3CC(CC(C3)C1)C2)C1CCCN1C(=O)NC1CCCCC1 (stereo not given) | 0%
Cc1ccc(-c2noc(CN3CCN(c4ccccc4F)CC3)n2)cc1 | 0%
COc1ccc(CN(C(=O)c2cccs2)c2nccs2)cc1OC | 3%

Compound | inhibition
CCCCOCCCNC(=O)c1ccccc1OCC | 2%
O=C(CCCn1c(=S)[nH]c2cc3c(cc2c1=O)OCO3)N1CCN(c2ccccc2F)CC1 | 0%
Cc1csc2nc(CNC(=O)c3ccco3)cn12 | 0%
C#CC(CO)N(CCN(Cc1ccccc1)C(C#C)CO)Cc1ccccc1 (stereo not given) | 9%
COc1ccc(N=c2scc(-c3ccc(S(=O)(=O)N4CCOCC4)cc3)n2CCCO)cc1 | 0%
O=C(O)c1cnn2c1NC(c1ccc(F)cc1)CC2C(F)(F)F (stereo not given) | 2%
CCc1ccc(NC(=O)C2CC(=O)N(C(C)C)C2)cc1 (stereo not given) | 0%
O=C(CCCCCn1c(=O)[nH]c2ccsc2c1=O)N1CCCCC1 | 5%
O=C(CCN1C(=O)c2ccccc2C1=O)Nc1ccc(F)cc1 | 0%
Cc1nc2sc(C(c3ccco3)N3CCN(c4ccccc4F)CC3)c(O)n2n1 (stereo not given) | 0%
O=C1CN(C(=O)COC(=O)C23CC4CC(CC(O)(C4)C2)C3)c2ccccc2N1 | 19%
CCn1c(=N)n(CC(O)COc2cccc(C)c2)c2ccccc21 (stereo not given) | 4%
COc1cccc(CNC(=O)C2CCN(c3cnccn3)CC2)c1 | 0%
CCOc1cc(C2C(C#N)=C(N)OC(C)=C2C(C)=O)cc(Br)c1O (stereo not given) | 1%
CCSc1nc(O)c(CC)c(=O)n1C(C)CC (stereo not given) | 3%
Cc1cc(C)n2nc(SCc3nc4ccccc4[nH]3)nc2n1 | 6%
COCCCNC(=O)CSc1nc2ccc(N3CCOCC3)cc2c(=O)n1CCc1ccccc1 | 0%
COc1ccc(N2CCN(CCCNC(=O)CC3Oc4ccc(C)cc4NC3=O)CC2)cc1 (stereo not given) | 0%
Cn1c(=O)c2c(ncn2CC(=O)OCC(=O)NC2CCCc3ccccc32)n(C)c1=O (stereo not given) | 3%
COc1ccc2cc(C(c3nnnn3C3CCCCC3)N3CCCCCC3)c3nnnn3c2c1 (stereo not given) | 3%
